# ALDH1A1 inh: qHTS Assay for Inhibitors of Aldehyde Dehydrogenase 1 (ALDH1A1). AID 1030, 2008. Potency, µM (series often up to 75.3 µM), most hits filed as inhibitors. Purified ALDH1A1, NADH fluorescence, propionaldehyde substrate. 7.3% of 220,000 active
# HPGD inh: qHTS Assay for Inhibitors of HPGD (15-Hydroxyprostaglandin Dehydrogenase) | purified HPGD, NADH fluorescence kinetic, PGE2 substrate | 15-hydroxyprostaglandin dehydrogenase [NAD(+)] (Homo sapiens), P15428 | Potency, µM, actives largely listed as inhibitors | 4.3% of 150,000 active
#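 NADH formation kinetics: reaction with 30 uM PGE2 and 1 mM NAD+ (final), 20 nM enzyme, Tris-HCl pH 8 with Tween 20, after 15 min compound preincubation at room temperature. Fluorescence change, last versus first of five reads.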
# CBFb RUNX1 block: qHTS Assay for Compounds Blocking the Interaction Between CBF-beta and RUNX1 for the Treatment of Acute Myeloid Leukemia; AlphaScreen CBFb-His/RUNX1-biotin binding, biochemical; Potency, µM (series often up to 59.8 µM), usual class: inhibitors; 230,000 tested, under 10 active; active = well fitted curve in the direction sought with a large enough effect; inconclusive = small, poorly fitted or top-dose-only effect, or another doubt; inactive = no such curve, though single readings can be large; an effect the other way counts as inactive or inconclusive
# Target sequence (Q01196 whole entry, looked up): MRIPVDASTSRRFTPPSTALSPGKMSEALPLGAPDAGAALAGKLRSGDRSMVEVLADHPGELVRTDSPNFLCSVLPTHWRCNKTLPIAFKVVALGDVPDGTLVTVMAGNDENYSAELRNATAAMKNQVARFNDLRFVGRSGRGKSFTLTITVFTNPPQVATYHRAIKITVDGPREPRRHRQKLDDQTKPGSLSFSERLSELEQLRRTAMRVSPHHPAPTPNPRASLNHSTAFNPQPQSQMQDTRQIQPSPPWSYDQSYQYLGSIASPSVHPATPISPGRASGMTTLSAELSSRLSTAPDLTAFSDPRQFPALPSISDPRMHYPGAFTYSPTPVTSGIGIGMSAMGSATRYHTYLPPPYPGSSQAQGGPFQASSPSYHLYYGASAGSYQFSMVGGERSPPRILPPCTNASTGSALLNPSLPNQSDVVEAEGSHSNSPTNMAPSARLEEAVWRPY
# Target sequence (Q13951 whole entry, looked up): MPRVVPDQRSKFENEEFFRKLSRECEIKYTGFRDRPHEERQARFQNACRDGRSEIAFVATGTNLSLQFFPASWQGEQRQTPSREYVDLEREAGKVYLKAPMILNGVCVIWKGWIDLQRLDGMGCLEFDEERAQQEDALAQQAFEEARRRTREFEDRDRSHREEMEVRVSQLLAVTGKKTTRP
#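 Bead-based AlphaScreen assay; binding partners His-tagged CBF-beta and biotinylated RUNX1 at 30 nM each. Compound exposure 15 min after a 20-min protein preincubation; bead step 90 min; all steps at room temperature.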
# KDM4E inh: qHTS Assay for Inhibitors of Human Jumonji Domain Containing 2E (JMJD2E); Lysine-specific demethylase 4E (Homo sapiens), B2RXH2; JMJD2E catalytic domain, FDH-coupled NADH fluorescence (FDH is formaldehyde dehydrogenase); Potency, µM (doses to about 57.1 µM), hits mostly inhibitors; 1.6% of 230,000 active; note: nearly all actives have a fitted effect of over 50% in size
# HTT aggregate: qHTS Multiplex Assay to Identify Dual Action Probes in a Cell Model of Huntington: Aggregate Formation (GFP) | Potency, µM (doses to about 46.1 µM), usual class: inhibitors | 1.1% of 220,000 active | PC12 HttQ103-GFP aggregates, Acumen cytometry, 40 h; active = well fitted curve in the direction sought with a large enough effect; inconclusive = small, poorly fitted or top-dose-only effect, or another doubt; inactive = no such curve, though single readings can be large; an effect the other way counts as inactive or inconclusive; note: nearly all actives have a fitted effect of over 60% in size
#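 Steps: seed 1500 PC12 HTTQ103-GFP cells/well; add tebufenozide, 100 nM final; add compound titration; add ATPLite reagent; quantify GFP aggregates by laser scanning cytometry.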
# HTT ATP protect: qHTS Multiplex Assay to Identify Dual Action Probes in a Cell Model of Huntington: Cytoprotection (ATP). PC12 HTT-Q103 induced, cytoprotection, ATP luminescence, 40 h. AID 1471, 2008. 0.14% of 230,000 active. Potency, µM (series often up to 56.4 µM), hits mostly activators; active = well fitted curve in the direction sought with a large enough effect; inconclusive = small, poorly fitted or top-dose-only effect, or another doubt; inactive = no such curve, though single readings can be large; an effect the other way counts as inactive or inconclusive; note: nearly all actives have a fitted effect of over 45% in size
#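 Compounds were screened for protection of PC12 cells against cell death after tebufenozide induction (100 nM final) of mutant Huntingtin exon 1 (Q103) fused to GFP.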
# Hits are given with their value; - = inactive; ? = inconclusive; . = no result shown; [ ] = dose if it differs, or a comment. Most compounds without a hit are left out; they make up all but 9.8% or so of the library. Unless noted, calls come from the whole dose curve; as a rule, active = well fitted inhibition curve with a large enough effect (not every such curve was filed as active); inconclusive = small, poorly fitted or top-dose-only effect, or another doubt; inactive = no such curve, though single readings can be large or run the other way.
SMILES,ALDH1A1 inh,HPGD inh,CBFb RUNX1 block,KDM4E inh,HTT aggregate,HTT ATP protect
O=C(Cn1cc(/C=C\[N+](=O)[O-])c2ccccc21)Nc1ccccc1,.,.,-,-,-[9.22 µM],-[10 µM]
CC(C)N(Cc1ccccc1)C(=O)c1ccc2nsnc2c1,.,.,-,-,-[9.22 µM],-[10 µM]
Cc1cc2cc(CN(CCCO)S(=O)(=O)c3cccc4nsnc34)c(=O)[nH]c2cc1C,-,-,-,-,-,-
O=C(NNC1OC(CO)C(O)C(O)C1O)c1cccc(Br)c1 (centres undefined),11µM,.,-,-,-,-
CCOC(=O)CN1C(=O)C(O)(CC(=O)c2cccc(OC)c2)c2ccccc21 (centres undefined),0.28µM,-,-,-,-,-
CNc1cc(N2CCCC2)ccc1[N+](=O)[O-],-,.,-,-,-,?
COc1ccc(C(=O)N2CCN(Cc3ccc4c(c3)OCO4)CC2)cc1[N+](=O)[O-],1.58µM,.,-,-,?,-
COCCNCC(=O)NCC12CC3CC(CC(C3)C1)C2,28µM,-,-,-,-[9.22 µM],-
O=C(NNC(=S)Nc1ccccc1)c1ccc2ncccc2c1,22µM,.,-,-,-,.
COc1ccc(CC(=O)N2CCN(C(=O)Cc3ccc(OC)cc3)CC2)cc1,-,-,-,-,-,-[0.074 µM]
CC(=O)c1ccccc1NS(=O)(=O)c1ccccc1Cl,-,.,?,-,-,-
O=C(O)c1ccc2c3c(cccc13)C(=O)N(c1ccccc1)C2=O,?,.,?,?,-,-
N#CCCN(C(=S)NC(=O)c1ccco1)c1ccccc1F,7.9µM,.,-,-,-,-[10 µM]
CCc1ccccc1O,-,-,-,.,.,-
COc1ccc(CNC(=O)C/C(C)=N/NC(=O)COc2ccc(C)cc2Br)cc1,10µM,.,-,-,-,-
O=C(CCCCn1c(=O)[nH]c2ccsc2c1=O)NCC1CCCO1 (centres undefined),-,25.1µM,-,-,-,-[1.9 µM]
Cc1ccc(CNC(=O)CN2CCCC(C)C2)cc1 (centres undefined),-,14.1µM,-,-,-[1.84 µM],-
C[C@@H](C(=O)Nc1ccc2ccccc2c1)[C@@H]1C[C@@]1(C)[C@@H](NS(=O)(=O)c1ccc2ccccc2c1)c1ccccc1,-,?,-,14.1µM,.,-
Fc1cccc(F)c1/C=N/NC(=S)Nc1cccnc1,-,.,-,-,-,-[10 µM]
C/C(=N\N1C(=O)c2ccccc2NC1c1ccco1)c1ccccc1O (centres undefined),-,.,-,22µM,7.1µM,-
S=C(Nc1ccccc1)N1CCCCC1,-,-,-,-,-,-
O=C(CSc1nc2ncc(Br)cc2[nH]1)Nc1ccc2c(c1)OCO2,25µM,.,-,-,-,-
O=C(c1ccco1)N1CCN(Cc2nnnn2CC2CCCO2)CC1 (centres undefined),20µM,.,-,-,-[9.22 µM],-[10 µM]
Cc1ccc(C)n1-c1sc2c(c1C#N)CCCC2,-,-,-,-,?,-[10 µM]
Cn1nnnc1SCC1=C(C(=O)O)N2C(=O)C(NC(=O)C3CC3c3ccccc3)C2SC1 (centres undefined),10µM,.,?,-,-,-
Cc1cccc(OCC(=O)N/N=C2/SCC(=O)N2Cc2ccco2)c1,-,.,-,-,-[9.22 µM],-[10 µM]
Cc1cccc(NC(=O)CCN2C(=O)C3C4C=CC(C4)C3C2=O)c1 (centres undefined),?,-,-,-,-,-
O=C(NC(=S)Nc1cccc(NC(=O)c2ccccc2Cl)c1)c1cccs1,4.5µM,-,-,-,-,-[10 µM]
Cc1cc(C)c2ccc(N)nc2c1O,-,-,-,25µM,8.9µM,-[1.9 µM]
COc1ccc(N2CCN(C(=O)C(C)(C)Oc3ccc(Cl)cc3)CC2)cc1,10µM,-,-,-,?,-[10 µM]
